Among the data in PubChem BioAssay (EPA / NIEHS) are AC50 and outcome values, retold here.

Assay [1] in a line: TOX21_p53_BLA_p3_viability: Viability Assessment in the Tox21 HCT-116 p53 Agonism Beta-lactamase Assay, Phase 3 (AID 2283593).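 Further: cells exposed to compound for 16 h before reading.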 Put shortly: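 Cellular ATP was quantified by CellTiter-Glo luminescence, read after 30 min at room temperature. Beforehand, HCT116 cells (4000/well) received compound 5 h post-seeding, 217-fold diluted from DMSO, then incubated 16 h at 37C.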
The target in assay [2] is Cellular tumor antigen p53 (Homo sapiens) (UniProt P04637). Briefly: TOX21_p53_BLA_p3_ratio: Tox21 HCT-116 p53 Agonism Beta-lactamase Assay, Ratio, Phase 3 (AID 2283596). Summed up:
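HCT116 p53-bla cells (4000/well) given compound in DMSO (217-fold dilution) after 5 h, incubated 16 h at 37C. CCF4-AM substrate 2 h at room temperature; 460/530 nm emission ratio, gain fitted against DMSO.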

A short description of assay [3]: TOX21_p53_BLA_p4_viability: Viability Assessment in the Tox21 HCT-116 p53 Agonism Beta-lactamase Assay, Phase 4 (AID 2283597).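 Further: hits lower the luminescence signal meaning cytotoxicity.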 Put shortly:
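Luminescent ATP readout (CellTiter-Glo, 30 min, room temperature) in the same wells as the p53 bla ratio. HCT116 cells were treated for 16 h at 37C with DMSO-dissolved compounds.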

Assay [4] has as its target Cellular tumor antigen p53 (Homo sapiens) (UniProt P04637). Kind of assay: TOX21_p53_BLA_p5_ratio: Tox21 HCT-116 p53 Agonism Beta-lactamase Assay, Ratio, Phase 5 (AID 2283599). Summed up:
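Beta-lactamase reporter ratio (blue 460 nm over green 530 nm, 405 nm excitation) after 2 h CCF4-AM loading, in HCT-116 cells exposed 16 h at 37 C to compounds pinned at 217-fold dilution. Increases relative to DMSO baseline scored.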

Assay [5] is described as follows: TOX21_p53_BLA_p5_viability: Viability Assessment in the Tox21 HCT-116 p53 Agonism Beta-lactamase Assay, Phase 5 (AID 2283600). Put shortly: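 Seeded cells (4000/well) settle 5 h before compound addition. Plates then incubate 16 h at 37C, receive FRET substrate for 2 h, and finally CellTiter-Glo, with luminescence measured after a 30 min room-temperature incubation.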

Assay [6] deals with Cellular tumor antigen p53 (Homo sapiens) (UniProt P04637). Kind of assay: TOX21_p53_BLA_p4_ratio: Tox21 HCT-116 p53 Agonism Beta-lactamase Assay, Ratio, Phase 4 (AID 2283601). Put shortly: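 Signal is the blue/green (460nm/530nm) ratio of cleaved versus uncleaved CCF4-AM substrate, read after 2 h substrate loading. Cells were HCT116 carrying the p53-responsive beta-lactamase reporter, dosed 16 h at 37C, 5% CO2; CellTiter-Glo measured in parallel.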

Assay [7] in a line: Tanguay_ZF_120hpf_MORT_legacy: (Legacy) Oregon State University Tanguay Lab 120 Hour Post-fertilization zebrafish Assay for Mortality (AID 2283633).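 On AC50: fitted as increase in binary mortality versus DMSO negative control.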 Summed up:
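Single dechorionated Tropical 5D embryos were held with test chemical (0.64% DMSO final) from 6 to 120 hpf at 28C under foil. Deaths at 24 or 120 hpf were recorded as binary calls, analysed for increase over DMSO controls.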

Assay [8] can be described thus: Tanguay_ZF_120hpf_AXIS_legacy: (Legacy) Oregon State University Tanguay Lab 120 Hour Post-fertilization zebrafish Assay for Body Axis Malformation (AID 2283635).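 On AC50: potency for an increased fraction of larvae scored with body axis malformation.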 Summed up:
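Each dechorionated embryo was exposed alone from 6 hpf, with DMSO at 0.64% (vol/vol) and trimethyltin chloride 5 uM as positive control. Axis malformation was recorded at 120 hpf unless the embryo had died.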

A short description of assay [9]: Tanguay_ZF_120hpf_EYE_legacy: (Legacy) Oregon State University Tanguay Lab 120 Hour Post-fertilization zebrafish Assay for Eye Malformation (AID 2283636). Put shortly: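 Read-out is binary presence or absence of eye malformation, scored by brightfield microscopy at 120 hpf. Single larvae were exposed from 6 hpf in embryo medium containing 0.64% DMSO, with DMSO as baseline.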

Assay [10] in a line: Tanguay_ZF_120hpf_SNOU_legacy: (Legacy) Oregon State University Tanguay Lab 120 Hour Post-fertilization zebrafish Assay for Snout Malformation (AID 2283637). Summed up: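 Snout malformation read as a yes/no call on brightfield images of 120 hpf larvae (Tropical 5D strain). Static exposure began at 6 hpf on dechorionated embryos in 0.64% DMSO, with gain of signal analysed versus DMSO controls.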

Assay [11] in a line: Tanguay_ZF_120hpf_JAW_legacy: (Legacy) Oregon State University Tanguay Lab 120 Hour Post-fertilization zebrafish Assay for Jaw Malformation (AID 2283638).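 On AC50: active means more embryos with jaw malformation than DMSO controls.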 Put shortly: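 Wild-type 5D embryos, chorion removed at 4 hpf, dosed singly from 6 hpf; 28C static, sealed, foil-covered, to 120 hpf. Endpoint: jaw defect yes/no (brightfield); mortality excludes scoring.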
A short description of assay [12]: Tanguay_ZF_120hpf_OTIC_legacy: (Legacy) Oregon State University Tanguay Lab 120 Hour Post-fertilization zebrafish Assay for Otic Vesicle Malformation (AID 2283639). Put shortly: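 Tropical 5D wild-type zebrafish embryos were exposed statically in sealed, foil-covered plates at 28C until 120 hpf, with 0.64% (vol/vol) DMSO final. Otic vesicle malformation was scored present/absent by brightfield microscopy, with DMSO as baseline.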

Assay [13] in a line: Tanguay_ZF_120hpf_BRAI_legacy: (Legacy) Oregon State University Tanguay Lab 120 Hour Post-fertilization zebrafish Assay for Brain Malformation (AID 2283641). Put shortly: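 Static exposure of staged wild-type embryos until 120 hpf, kept at 28C with light excluded and final DMSO of 0.64% (vol/vol). Presence or absence of brain malformation was noted under brightfield; mortality precluded scoring.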

The nature of assay [14]: Tanguay_ZF_120hpf_SOMI_legacy: (Legacy) Oregon State University Tanguay Lab 120 Hour Post-fertilization zebrafish Assay for Somite Malformation (AID 2283647). Summed up:
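Somitogenesis defects are recorded as binary calls in whole larvae at 120 hpf after continuous static chemical exposure starting at 6 hpf in dechorionated 5D embryos. DMSO serves as negative control and baseline.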

Assay [15] can be described thus: Tanguay_ZF_120hpf_PFIN_legacy: (Legacy) Oregon State University Tanguay Lab 120 Hour Post-fertilization zebrafish Assay for Pectoral Fin Malformation (AID 2283648).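 Further: each larva judged yes or no for fin defect by brightfield with dead larvae skipped.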 Put shortly:
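5D WT zebrafish; pronase dechorionation 4 hpf; 1 embryo/well at 6 hpf; static exposure to 120 hpf, 28C, sealed, foil-covered; final DMSO 0.64% v/v; 5 uM trimethyltin chloride positive control; fin defect scored yes/no.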

The nature of assay [16]: Tanguay_ZF_120hpf_CFIN_legacy: (Legacy) Oregon State University Tanguay Lab 120 Hour Post-fertilization zebrafish Assay for Caudal Fin Malformation (AID 2283649). Summed up:
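Single dechorionated 5D wild-type embryos are dosed at 6 hpf (final DMSO 0.64%) and held statically at 28C. Caudal fin malformation is recorded as present or absent at 120 hpf under brightfield, excluding dead embryos.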

Assay [17] in a line: Tanguay_ZF_120hpf_PIG_legacy: (Legacy) Oregon State University Tanguay Lab 120 Hour Post-fertilization zebrafish Assay for Pigmentation Malformation (AID 2283650). Summed up:
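Pronase dechorionation at 4 hpf; embryos plated at 6 hpf, one per well; static exposure, sealed and foil-covered, 28C, to 120 hpf; pigmentation read by brightfield, binary; DMSO 0.64% baseline, 5uM trimethyltin chloride positive control.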

Assay [18] is described as follows: Tanguay_ZF_120hpf_CIRC_legacy: (Legacy) Oregon State University Tanguay Lab 120 Hour Post-fertilization zebrafish Assay for Circulatory Malformation (AID 2283651). Put shortly: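 Tropical 5D wild-type embryos, dechorionated with pronase at 4 hpf, were placed singly in wells at 6 hpf and exposed statically at 28C to 120 hpf (0.64% DMSO final). Circulatory malformation was scored present/absent by brightfield microscopy.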

Assay [19] is described as follows: Tanguay_ZF_120hpf_YSE_legacy: (Legacy) Oregon State University Tanguay Lab 120 Hour Post-fertilization zebrafish Assay for Yolk Sac Edema (AID 2283634). Put shortly: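 Single dechorionated embryos were held in sealed plates at 28C with test chemical (0.64% DMSO final) from 6 hpf until 120 hpf. Edema of the yolk sac was then recorded as a binary endpoint; non-mortality endpoints were skipped for dead embryos.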

Assay [20] is described as follows: Tanguay_ZF_120hpf_PE_legacy: (Legacy) Oregon State University Tanguay Lab 120 Hour Post-fertilization zebrafish Assay for Pericardial Edema (AID 2283640). Put shortly:
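Zebrafish larvae are exposed from early development to 120 hpf at 28C, with 0.64% DMSO final. Each surviving larva receives a yes/no pericardial edema call by brightfield imaging, analysed relative to the DMSO baseline.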

Several values for one entry are separate records, joined by “and”; a condition that tells them apart may be missing. Identical values can stand only once. Records with an inconclusive call do not appear. Some structures have more than one record in an assay (separate samples or runs), and their calls can disagree. Activity calls are given as the source filed them. How the source made its calls: active means hit-call score of the fitted dose curve at least 0.9, where 1 is the maximum; inconclusive means response in the unintended direction; inactive means score below 0.9.

Chain of Cellular tumor antigen p53 (Homo sapiens) (P04637 whole entry, looked up): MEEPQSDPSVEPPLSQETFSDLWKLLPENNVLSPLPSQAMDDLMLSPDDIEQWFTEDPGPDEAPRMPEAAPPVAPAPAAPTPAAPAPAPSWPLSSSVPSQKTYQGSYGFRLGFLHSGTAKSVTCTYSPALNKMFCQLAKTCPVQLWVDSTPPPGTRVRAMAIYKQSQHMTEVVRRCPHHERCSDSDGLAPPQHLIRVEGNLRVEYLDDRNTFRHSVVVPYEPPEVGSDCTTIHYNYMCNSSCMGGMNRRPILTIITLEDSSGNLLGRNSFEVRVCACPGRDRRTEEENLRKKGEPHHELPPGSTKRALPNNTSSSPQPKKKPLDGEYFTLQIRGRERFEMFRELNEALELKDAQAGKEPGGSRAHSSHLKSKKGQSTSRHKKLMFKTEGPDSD

Broadly, the AC50 is the midpoint of the concentration-response curve, whichever way the signal moves. Take `NC(=O)c1nc(-c2cccc(-c3cc(F)ccc3OCC(F)(F)C(F)(F)F)c2)n[nH]1`: the half-maximal activity concentration (AC50) was 74 µM (active) in assay [1]; 87.4 µM (active) in assay [2]; 70.5 µM (active) in assay [3]; 86.6 µM (active) in assay [4]; 72.7 µM (active) in [5]; 86.3 µM (active) in assay [6]. Besides, the AC50 in assay [8] was 25.9 µM (active); in assay [9] it was 9.38 µM (active); in [10] it was 25.8 µM (active); in assay [11] it was 28.7 µM (active); in [12], 27.8 µM (active); in assay [13], 26 µM (active). The half-maximal activity concentration (AC50) in [14] was 25.8 µM (active); in [15], 24.8 µM (active); in [17] it was 26.7 µM (active); in assay [18], 27.3 µM (active). Also, the compound was classed as inactive in [7] and in assay [16].

As to `CCCCOC(=O)c1ccc(O)cc1`, the compound was called inactive in assay [1], in assay [2], in [3], in [4], in assay [5] and in assay [6]. Besides, the compound was classed as inactive in assay [7]. Further, the half-maximal activity concentration (AC50) was 45.1 µM (active) in assay [8]; 41.1 µM (active) in assay [9]; 24.9 µM (active) in assay [10]; 29.5 µM (active) in assay [11]; 46.5 µM (active) in [12]; 11.1 µM (active) in assay [13]. Further, the AC50 in assay [15] is 46.5 µM (active); in assay [16], 50.2 µM (active); in assay [17], 36.9 µM (active); in [18] it was 40.3 µM (active).

Consider `COc1ccc2cc(S(=O)(=O)N[C@H](CC(=O)N[C@H](Cc3ccc(CN4[C@H](C)CCC[C@@H]4C)cc3)C(=O)N(C)C(C)C)c3ccc4c(c3)OCO4)ccc2c1`, for which the concentration at half-maximal activity (AC50) is 84.8 µM (active) in assay [1]; 60.6 µM (active) in assay [3]; 71.9 µM (active) in [4]; 56.7 µM (active) in [5]; 72.1 µM (active) in assay [6]. The result in assay [2], in [7], in [19], in assay [8], in [9] and in assay [10] was inactive. The compound was called inactive in assay [11], in [20], in assay [13], in assay [15], in [16] and in [17]. Moreover, the compound was called inactive in assay [18].

In the case of `CC/C(=C(/CC)c1ccc(O)cc1)c1ccc(O)cc1`, the call in assay [1], in assay [3], in [5], in [8], in assay [10] and in assay [11] was inactive. Besides, the outcome in assay [12], in [20], in [13], in [15], in [16] and in [18] was inactive. In addition, the concentration at half-maximal activity (AC50) in [2] was 11.8 µM (active) and 14 µM (active); in assay [3] it was 46 µM (active); in assay [4] it was 17.3 µM (active) and 4.28 µM (active); in [5], 75.1 µM (active); in [6], 38.3 µM (active) and 8.57 µM (active); in assay [7] it was 10.8 µM (active).

As to `CCCCCCCCCCCC[N+](C)(C)C`, the half-maximal activity concentration (AC50) in [1] is 85.3 µM (active); in assay [2], 21 µM (active) and 16 µM (active) and 46.1 µM (active); in assay [3], 83.2 µM (active) and 46 µM (active) and 46.1 µM (active); in [4], 33.3 µM (active); in [6], 37.4 µM (active) and 17.3 µM (active) and 46.4 µM (active). Also, the compound was classed as inactive in [1], in [4], in assay [5], in [7], in assay [8] and in assay [10]. For the same compound, the compound was classed as inactive in [11], in assay [12], in assay [13], in [15], in assay [16] and in assay [17]. The result in assay [18] was inactive.

`CCCCCCCCCC(=O)O`: the compound was called inactive in [1], in assay [2], in assay [3], in assay [4], in assay [5] and in [6]. For the same compound, the outcome in [7], in [8], in [9], in assay [10], in assay [11] and in [20] was inactive. Further, the call in assay [13], in [14], in assay [15], in assay [16], in assay [17] and in assay [18] was inactive.
